Test results from PubChem BioAssay (Tox21).
Inconclusive results are not listed. Entries that show only a call come without a potency. Calls of active or inactive are those of the source. Unless noted, the call rests on the fitted dose curve; in most records, active means well fitted curve in the direction sought with a large enough effect in the repeat runs; inconclusive means weak or mixed curves; inactive means no such curve, though single readings can be large; an effect the other way counts as inactive or inconclusive.

Assays:
[1] = qHTS assay to identify small molecule agonists of the vitamin D receptor (VDR) signaling pathway - cell viability counter screen (AID 743224); further: nearly all actives have a fitted effect of over 50% in size; further: potency means the concentration at half of the fitted maximal effect
How it was run: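 Plated VDR-bla cells (4 h, 37C) received compound, incubated 16 h, then LiveBLAzer substrate 2 h RT; CellTiter-Glo added afterwards, luminescence read at 30 min.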

[2] = qHTS assay to identify small molecule agonists of the NFkB signaling pathway (AID 1159509; active means well fitted curve in the direction sought with a large enough effect in the signal ratio in the repeat runs, not every such curve was filed as active; the % refers to the signal ratio; further: series mostly up to about 61 µM)
How it was run: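 After overnight attachment, reporter cells received test compounds, DMSO or positive controls and were incubated 5 hr at 37 C. FRET substrate was then added for 1.5 hr at room temperature before dual-emission fluorescence reading.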

[3] = qHTS assay to identify small molecule agonists of the NFkB signaling pathway - cell viability counter screen (AID 1159515; calls by dose curve; further: series mostly up to about 61 µM; nearly all actives have a fitted effect of over 55% in size)
How it was run: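 Using the same wells as the NFkB reporter read, ME-180 NFkB-bla cells given compounds for 5 hr were assessed for viability via CellTiter-Glo, with luminescence taken after a 30 min room-temperature incubation.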

[4] = qHTS assay to identify small molecule agonists of the endoplasmic reticulum stress response signaling pathway (AID 1159516; active means well fitted activation curve with a large enough effect in the signal ratio in the repeat runs, not every such curve was filed as active; the % refers to the signal ratio)
How it was run: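 An ESRE-bla HeLa cell assay: compounds were pin-transferred from DMSO onto overnight-plated cells and left 5 hr at 37 C. Substrate was then loaded for 2 hr at room temperature before reading fluorescence at 460 nm and 530 nm.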

[5] = qHTS assay to identify small molecule agonists of the endoplasmic reticulum stress response signaling pathway - cell viability counter screen (AID 1159517; calls by dose curve;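 further: HeLa cells carrying an ER stress response element beta-lactamase reporter; series mostly up to about 61 µM; nearly all actives have a fitted effect of over 50% in size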)
How it was run: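 Luminescence readout: CellTiter-Glo, 30 min RT, same wells as the ESRE-bla reporter read. HeLa ESRE-bla, 1,500 cells/well, o/n 37 C; cpd 5 hr 37 C/5% CO2.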

[6] = qHTS assay to identify small molecule antagonists of the retinoid-related orphan receptor gamma (ROR-gamma) signaling pathway - cell viability counter screen (AID 1159520); further: nearly all actives have a fitted effect of over 50% in size
How it was run: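 Tet-on ROR gamma CHO cells (1,000/well) were plated 4 hr, given compounds in DMSO for 2 hr at 37 C, then induced with 1 uM final doxycycline for 16 hr. Viability was read as ATP by CellTiter-Glo luminescence after 30 min.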

[7] = qHTS assay to identify small molecule agonists of the AP-1 signaling pathway (AID 1159526; calls by dose curve)
[8] = target: Retinoic acid receptor RXR-alpha (Homo sapiens) (UniProt P19793); assay: qHTS assay to identify small molecule agonists of the RXR signaling pathway (AID 1159527; calls by dose curve; further: nearly all actives have a fitted effect of over 35% in size)
How it was run: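 GeneBLAzer RXR-alpha-UAS-bla HEK 293T cells in medium with 2% charcoal-stripped FBS, pre-incubated 5 hr at 37 C, then exposed to compounds 16 hr. Beta-lactamase reporter read by FRET substrate, 2 hr room temperature, 460/530 nm emission.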

[9] = qHTS assay to identify small molecule agonists of the RXR signaling pathway - cell viability counter screen (AID 1159529); further: series mostly up to about 77 µM; nearly all actives have a fitted effect of over 50% in size
How it was run: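 RXR-alpha-UAS-bla HEK 293T cells in medium with 2% charcoal-stripped FBS were preincubated 5 hr, then exposed to compounds for 16 hr at 37 C. Viability was read as CellTiter-Glo luminescence after 30 min at room temperature.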

[10] = qHTS assay to identify small molecule antagonists of the retinoic acid receptor (RAR) signaling pathway (AID 1159552; further: nearly all actives have a fitted effect of over 50% in size)
How it was run: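 RARE-luc C3RL4 cells; cpds + 1 uM (final) retinol, 6 hr, 37 C/5% CO2; luciferase reagent, 30 min RT, luminescence readout. Inhibitors of retinol-driven signal scored.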

[11] = qHTS assay to identify small molecule agonists of the retinoic acid receptor (RAR) signaling pathway (AID 1159553); further: potency means the concentration at half of the fitted maximal effect
How it was run: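 Reporter readout comes from luciferase under RARE control in C3RL4 cells; compound exposure lasts 6 hr at 37 C in 5% CO2, and luminescence is recorded following a 30 min room-temperature incubation with reagent.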

[12] = qHTS assay to identify small molecule antagonists of the vitamin D receptor (VDR) signaling pathway - cell viability counter screen (AID 743225); further: nearly all actives have a fitted effect of over 50% in size
How it was run: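 VDR-bla HEK 293T cells, 4 h pre-incubation at 37C, then compound plus 1-alpha,25-dihydroxyvitamin D3 (3 nM final) for 16 h. After the beta-lactamase FRET read, CellTiter-Glo was added to the same wells; luminescence after 30 min at room temperature.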

[13] = qHTS assay to identify small molecule agonists of the AP-1 signaling pathway - cell viability counter screen (AID 1159525; calls by dose curve; further: nearly all actives have a fitted effect of over 55% in size)
How it was run: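 ME-180 AP-1-bla, 2500 cells/well, Opti-MEM + 0.5% dialyzed FBS; overnight 37 °C; cpd 15-pt titration, 5 h 37 °C; CellTiter-Glo 30 min RT; luminescence read; normalised to TOAB and DMSO controls.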

[14] = qHTS assay to identify small molecule antagonists of the retinoid acid receptor (RAR) signaling pathway - cell viability counter screen (AID 1159551); further: nearly all actives have a fitted effect of over 35% in size
How it was run: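 Retinol-stimulated (1 uM final) C3RL4 cells, compound 6 h, 37 C; readout CellTiter-Glo luminescence (ATP) after 30 min RT incubation.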

[15] = qHTS assay to identify small molecule antagonists of the estrogen related receptor (ERR) signaling pathway - cell viability counter screen (AID 1224818);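 further: series mostly up to about 46 µM; viability measured after 17.5 h of compound exposure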
How it was run: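 After a 6 h pre-incubation, ERR cells were dosed by pin tool with compounds, positive/negative controls or DMSO alone. Following 17.5 h at 37 C and 30 min with CellTiter-Fluor, fluorescence was recorded.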

[16] = qHTS assay to identify small molecule antagonists of the estrogen related receptor (ERR) signaling pathway (AID 1224819)
How it was run: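 Luminescence readout (One-Glo, 30 min, RT) of ERR cell line after 18 h compound exposure at 37 C; cells seeded 2,000/well, pre-incubated 6 h, compounds pinned from DMSO stocks.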

[17] = qHTS assay to identify small molecule agonists of the estrogen related receptor (ERR) signaling pathway (AID 1224820)
How it was run: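 Quantitative HTS of the LOPAC library used NTP ERR reporter cells treated 18 h at 37 C. Signal is luminescence after One-Glo addition and a 30 min room-temperature incubation.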

[18] = qHTS assay to identify small molecule antagonists of the estrogen related receptor signaling pathway with the pleiotropic PPARgamma coactivator (PGC) cell viability counter screen (AID 1224822;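 further: series mostly up to about 46 µM; viability read after 17.5 h compound exposure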)
How it was run: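 PGC/ERR cells were plated at 2,000 per well and allowed 6 h to settle before compound addition. Following 17.5 h at 37 C, CellTiter-Fluor reagent was added and fluorescence was read 30 min later.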

[19] = qHTS assay to identify small molecule agonists of the estrogen related receptor signaling pathway with the pleiotropic PPARgamma coactivator (PGC) (AID 1224823)
How it was run: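 Cell-based luciferase assay in the NTP-supplied PGC/ERR line, 2,000 cells/well; 18 h compound exposure at 37 C, luminescence after One-Glo.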

Sequence of Retinoic acid receptor RXR-alpha (Homo sapiens) (P19793 whole entry, looked up): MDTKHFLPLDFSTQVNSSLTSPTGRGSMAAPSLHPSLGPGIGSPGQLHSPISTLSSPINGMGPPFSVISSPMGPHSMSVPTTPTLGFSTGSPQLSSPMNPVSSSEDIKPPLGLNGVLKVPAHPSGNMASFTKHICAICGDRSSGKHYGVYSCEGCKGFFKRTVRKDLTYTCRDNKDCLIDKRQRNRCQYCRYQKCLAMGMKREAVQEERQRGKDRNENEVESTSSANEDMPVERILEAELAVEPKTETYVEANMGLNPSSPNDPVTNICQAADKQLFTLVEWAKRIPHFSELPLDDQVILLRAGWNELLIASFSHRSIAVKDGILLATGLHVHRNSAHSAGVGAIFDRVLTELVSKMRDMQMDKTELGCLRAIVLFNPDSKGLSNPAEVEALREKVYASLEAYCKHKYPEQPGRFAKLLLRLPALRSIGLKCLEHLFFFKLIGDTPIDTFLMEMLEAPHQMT

SMILES | Potency [1] | outcome [2] | outcome [3] | outcome [4] | Potency [5] | Potency [6] | outcome [7] | Potency [8] | Potency [9] | Potency [10] | Potency [11] | outcome [12] | Potency [13] | Potency [14] | outcome [15] | outcome [16] | outcome [17] | outcome [18] | outcome [19]
c1coc(-c2nc3ccccc3[nH]2)c1 | inactive | inactive | inactive | inactive | inactive | inactive | inactive | inactive | inactive | inactive | 3.86 µM (active) |  |  |  |  |  |  |  | 
COP(=S)(OC)Oc1c(Cl)cc(C)cc1Cl | inactive | inactive | inactive | inactive | inactive | inactive | inactive | inactive | inactive |  | inactive | inactive | inactive | inactive |  |  |  |  | 
Cc1cc(C)nc(Nc2ccccc2)n1 | inactive | inactive | inactive | inactive | inactive | inactive | inactive | inactive | inactive |  |  |  | inactive | inactive |  |  |  |  | 
COc1cccc(C(=O)NN(C(=O)c2cc(C)cc(C)c2)C(C)(C)C)c1C | inactive | inactive | inactive | inactive | inactive | inactive | inactive | inactive | inactive | inactive | inactive |  |  |  |  |  |  |  | 
O=C1OC(=O)C2C1C1(Cl)C(Cl)=C(Cl)C2(Cl)C1(Cl)Cl (stereo not drawn) | inactive | inactive | inactive | inactive | inactive | inactive | inactive | inactive | inactive |  | inactive | inactive | inactive | inactive |  |  |  |  | 
Clc1cccc(N2CCNCC2)c1 | inactive | inactive | inactive | inactive | inactive | inactive | inactive | inactive | inactive | inactive | inactive |  |  | inactive |  |  |  |  | 
COC(=O)c1c(C(F)F)nc(C(F)(F)F)c(C2=NCCS2)c1CC(C)C | inactive | inactive | inactive | inactive | inactive | inactive | inactive | inactive | inactive | inactive | inactive | inactive |  | inactive |  |  |  |  | 
CCOC(=O)/C=C(C)/C=C/C[C@@H](C)CCCC(C)C | 34.7 µM (active) | inactive | inactive | inactive | inactive | inactive | inactive | inactive | inactive |  | inactive | inactive | inactive | inactive |  |  |  |  | 
c1ccc(N2CCNCC2)cc1 | inactive | inactive | inactive | inactive | inactive | inactive | inactive | inactive | inactive |  |  | inactive | inactive | inactive |  |  |  |  | 
C[C@]12CC[C@H]3[C@@H](CC=C4C[C@@H](O)CC[C@@]43C)[C@@H]1CC[C@@H]2O | inactive | inactive | inactive | inactive | inactive | inactive | inactive | inactive |  |  | inactive | inactive | inactive | inactive |  |  |  |  | 
CNCC(=O)c1ccc(O)c(O)c1 | inactive | inactive | inactive | inactive | inactive | inactive | inactive | inactive | inactive |  |  | inactive | inactive |  |  |  |  |  | 
Cc1cc(C)c(C(=O)P(=O)(C(=O)c2c(C)cc(C)cc2C)c2ccccc2)c(C)c1 |  | inactive | inactive | inactive | inactive | inactive | inactive | inactive | inactive | inactive | inactive | inactive |  | inactive |  |  |  |  | 
ClC(Cl)C(Cl)Cl | inactive | inactive | inactive | inactive | inactive | inactive | inactive | inactive | inactive | inactive | inactive | inactive |  |  |  |  |  |  | 
CC(=O)[C@H]1CC[C@H]2[C@@H]3CC[C@H]4C[C@H](O)CC[C@]4(C)[C@H]3C(=O)C[C@]12C | inactive | inactive | inactive | inactive | inactive | inactive | inactive | inactive |  | inactive | inactive | inactive | inactive | inactive | inactive | inactive | inactive | inactive | inactive
Clc1ccccc1N1CCNCC1 | inactive | inactive | inactive | inactive | inactive | inactive | inactive | inactive | inactive |  | inactive | inactive |  |  |  |  |  |  | 
O=C(Oc1ccc(Br)cc1)N1CCN2CCC1CC2 | inactive | inactive | inactive | inactive | inactive | inactive | inactive | inactive |  | inactive | inactive | inactive | inactive | inactive |  |  |  |  | 
